p53ts 39C tox: cytotoxicity in p53ts cells at nonpermissive temperature | H1299-p53A138V viability at 39C, ATP luminescence, 24 h | Potency, µM (doses to about 46.1 µM), most hits filed as cytotoxic | actives 1.5% (n = 130,000) | AID 902; note: nearly all actives have a fitted effect of over 55% in size
IkB sig inh: IkB pathway inhibition in ABC-DLBCL cells. ABC-DLBCL IkBa-CBG/CBR dual luciferase ratio, 4 h; response scale: scaled: untreated 0%, proteasome inhibitor 100%. Potency, µM (doses to about 57.1 µM). actives 0.04% (n = 110,000). AID 445; active = well fitted curve in the direction sought with a large enough effect in the signal ratio, not every such curve was filed as active; inconclusive = small, poorly fitted or top-dose-only effect, or a change in a side signal; the % refers to the signal ratio;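 note: the direction sought is a rising ratio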
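Luminescence ratio of IκBα-fused green versus native red beetle luciferase in OCI-Ly3 cells, 4 h post-doxycycline with compound; red signal alone, scaled from basal (0%) to zero light (-100%), flagged nonspecific or cytotoxic effects.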
p53ts 32C kill: cytotoxicity in p53ts cells at permissive temperature; actives 0.93% (n = 130,000); Potency, µM (highest dose often 46.1 µM), most hits filed as cytotoxic; H1299-p53A138V at 32C, ATP luminescence viability, 24 h; AID 924; note: nearly all actives have a fitted effect of over 55% in size
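ATP-content luminescence (ATPlite) read-out after 24 h compound exposure at 32C in H1299-p53A138V cells (600/well). Tested up to 46 uM. Normalized to DMSO (0%) and 100 uM tamoxifen (100% killing); Hill-fit AC50.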
Imprint erasure: inducers of genomic imprint erasure in mouse ES cells | mouse ES Peg3-LacZ reporter, beta-gal luminescence, 40 h | Potency, µM (top dose mostly 60.7 µM), usual class: activators | actives 0.02% (n = 110,000) | AID 1948
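Each well holds 300 Peg3LacZ-Neo (maternal) female ES cells incubated 40 h at 37C, 5% CO2. LacZ is measured by BetaGlo luminescence, with AC50 and maximum efficacy derived from dose-response curves.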
A number is an active result; – = inactive; ? = inconclusive; · = no result shown; [ ] = dose if it differs, or a comment. Most compounds without a hit are left out; they make up all but 1.7% or so of the library. Unless noted, calls come from the whole dose curve; as a rule, active = well fitted curve in the direction sought with a large enough effect; inconclusive = small, poorly fitted or top-dose-only effect, or another doubt; inactive = no such curve, though single readings can be large; an effect the other way counts as inactive or inconclusive.

SMILES	p53ts 39C tox	IkB sig inh	p53ts 32C kill	Imprint erasure
CCc1cccc(NC(=O)c2oc3ccc4c(c3c2C)C(=O)CC(C)(C)O4)c1	6.31µM	–	?	–[10.9 µM]
COc1cccc(CCc2ccccc2OCC[C@@H]2C[C@@H](O)CN2C)c1	13µM	·	?	–
COc1cc(OC)cc(C(=O)Nc2cc(-c3nc4ccccc4s3)ccc2OC)c1	–	–	–	–[10.9 µM]
N.N.N.N.N.N.N.N.N.N.N.N.N.N.O.O.[Cl-].[Cl-].[Cl-].[Cl-].[Cl-].[Cl-].[Ru].[Ru].[Ru]	·	·	·	–
O=S(=O)(c1ccc2c(c1)OCCO2)N1CCN(c2nc3ccccc3s2)CC1	–	–	–	–
COc1ccc(-c2cc(C(N)=O)nc(N3CCCCCC3)n2)cc1	10µM	?	7.9µM	–
COC(=O)C1=C(C)N(Cc2ccccc2)C2=C(C(C)=O)C(c3ccccc3)[C@@](O)(C(=O)OC)C(=O)N2C1c1ccccc1 (some centres not stated)	–[9.22 µM]	·	–[9.22 µM]	·
CCOC(=O)c1ccc(NC(=O)c2ccc(C)c(S(=O)(=O)N3CCOCC3)c2)cc1	?	?	16µM	–
Oc1cccc(/C=N/c2c(-c3ccco3)nc3ccccn23)c1	13µM	·	?	·
COc1ccc(NC(=O)c2oc3ccc4c(c3c2C)C(=O)CC(C)(C)O4)cc1OC	3.98µM	?	10µM	?
OC[C@H]1O[C@@H](n2cnc3c(NCc4ccco4)ncnc32)[C@H](O)[C@@H]1O	?	·	16µM	–
Cc1ccc(-n2ncc3c(N4CCN(C)CC4)ncnc32)cc1Cl	?	?	–	–[10.9 µM]
CCn1cnc2cc(NCc3nc4ccccc4n3Cc3ccccc3)ccc21	–	·	–	·
O=C(Nc1nc2ccccc2[nH]1)c1ccc(F)cc1	2µM	?	3.2µM	–
CCN(Cc1ccccc1)S(=O)(=O)c1ccc(C(=O)Nc2nnc(-c3ccccc3OC)o2)cc1	13µM	–	–	–
Cc1cccc(NC(=O)Nc2ccc(F)cc2)n1	–	–	–	–[10.9 µM]
O=C1O/C(=C/Br)CCC1c1cccc2ccccc12 (configuration not stated)	·	·	·	–
CCC1CN(C(=O)N2CCC(C(=O)NCCc3cc(OC)ccc3OC)CC2)c2ccccc2O1 (configuration not stated)	–	–	–	–[10.9 µM]
CCOC(=O)c1cccc(NC(=O)c2cc3cc4cc(OC)ccc4nc3s2)c1	–	?	–	–[10.9 µM]
Cc1ccc(Nc2c(-c3c[nH]c4ccccc34)nc3cc(C)ccn23)cc1	?	?	–	–[10.9 µM]
CCN(CC)CCOC(=O)c1ccc(NC(=O)c2cc3c(s2)-c2ccccc2OC3)cc1	16µM	?	?	–[10.9 µM]
O=C(COc1ccc(F)cc1)Nc1ccc2nc(SCCOc3ccccc3)sc2c1	–	–	–	–[10.9 µM]
Cc1ccc(O)c(NC(=O)CCS(=O)(=O)c2nc(-c3cccs3)cc(C(F)(F)F)n2)c1	?	?	?	–[10.9 µM]
CC1(C)CCC(NC(=O)[C@H](N)CCC(=O)O)CC1	–	–	–	·
COc1ccc(Nc2nc(-c3cccc(Cl)c3)c3c(n2)-c2ccccc2OC3)cc1	–	–	–	–[10.9 µM]
SMILES	p53ts 39C tox	IkB sig inh	p53ts 32C kill	Imprint erasure
O=C1O/C(=C\Br)CC[C@@H]1c1cccc2ccccc12	20µM	–	20µM	·
CSc1n[nH]c(NCc2ccc(C)cc2)n1	14.1µM	·	11.2µM	·
CCS(=O)(=O)c1ncc(Cl)c(C(=O)N2CCN(c3cccc(Cl)c3)CC2)n1	2.5µM	?	13µM	–[10.9 µM]
COc1ccc2c(c1)C(c1cc(OC)c(OC)c(OC)c1)CC(=O)O2 (configuration not stated)	·	·	·	–
COC(=O)C1=NOC2(C=C(Br)C(OC)=C(Br)C2=O)C1 (configuration not stated)	–[9.22 µM]	·	–[9.22 µM]	·
CN(C)c1ccc(N=Nc2ccccc2C(=O)OCC(=O)N(C)c2ccccc2)cc1	?	·	10µM	·
COc1ccc(-c2cn3c(n2)sc2cc(C(=O)Nc4ccc(C)cc4C)ccc23)cc1	–	–	–	–[10.9 µM]
Cc1ccccc1N1C(=O)c2ccccc2NC1c1ccncc1 (configuration not stated)	–	·	–	·
CCNc1ncc2ncc(=O)n(Cc3ccc(F)cc3)c2n1	–	–[11.4 µM]	–	–
CC(C)Cn1nc(NC(=O)c2cccc(Cl)c2)c2cc3ccccc3nc21	13µM	?	–	–[10.9 µM]
Cc1csc(SCC(=O)c2cc(C)n(Cc3cccs3)c2C)n1	12.6µM	?	12.6µM	–
Nc1ncn([C@@H]2O[C@@H](CO)[C@@H](O)[C@H]2O)c(=O)n1	·	–	·	·
COc1ccc(NC(=O)Nc2cc(C)ccn2)cc1	6.31µM	–	7.94µM	–
COc1ccccc1CNc1cc(-c2ccccc2OC)ncn1	?	–[11.4 µM]	13µM	–
COc1ccccc1-c1nnc(NC(=O)c2ccc(S(=O)(=O)N(C)C)cc2)o1	?	–	–	–
CCc1ccccc1OC[C@@H](O)CN[C@H]1CCCc2ccccc21	20µM	?	32µM	–
COc1ccccc1N1CCN(Cc2nc(-c3cc(OC)c(OC)c(OC)c3)no2)CC1	–	?	–	–[10.9 µM]
COc1cccc(Nc2ncc3nc(C)c(=O)n(CCC#N)c3n2)c1	–	–[11.4 µM]	–	·
C=C1C(=O)O[C@H]2C[C@@]3(C)CCCC(=C)[C@@H]3C[C@H]12	·	–[11.4 µM]	·	·
CCCCNc1nc(C)nc2c1nc(-c1ccccc1)n2CCN1CCCCC1	–	·	–	–
CCOc1cccc(CC(=O)NCc2ccc3c(c2)CCN3C(=O)c2cccc(C)c2)c1OCC	–	–	–	–[10.9 µM]
CCOC(=O)c1cccc(NC(=O)c2cc3cc4ccc(C)cc4nc3s2)c1	10µM	?	–	–[10.9 µM]
CN(C)C(=O)c1ccc(-c2nc(NCc3cccnc3)c3ccccc3n2)cc1	–	–[11.4 µM]	–	–
CC(C)[C@@H](CC(=O)N[C@@H]1CCNC[C@H]1C(=O)N[C@H](CC(=O)N[C@@H](CCC(=O)O)CC(=O)O)Cc1c[nH]c2ccccc12)NC(=O)C[C@H](CO)NC(=O)[C@@H]1CNCC[C@H]1N	·	–	·	·
CCOC(=O)c1sc(NC(=O)COC(=O)CNC(=O)C2CCCCC2)c(C(=O)OCC)c1C	3.2µM	·	?	·
SMILES	p53ts 39C tox	IkB sig inh	p53ts 32C kill	Imprint erasure
O=C(O)[C@H]([C@H]1NCCS1)N1Cc2ccccc2C1	–[9.22 µM]	–[11.4 µM]	–[9.22 µM]	·
Cc1ccc(C(=O)Nc2ccccc2C(=O)O)cc1S(=O)(=O)N1CCCCCC1	4µM	?	7.9µM	–[10.9 µM]
CCCS(=O)(=O)c1ncc(Cl)c(C(=O)Nc2c(C(=O)Nc3ccccc3)oc3ccccc23)n1	6.3µM	?	?	–[10.9 µM]
Nc1nc(Sc2ccc([N+](=O)[O-])c3nonc23)c2[nH]cnc2n1	?	4µM	?	–[10.9 µM]
O=c1cc(-c2ccccc2)oc2cc(O)c(O)cc12	2µM	·	2.5µM	–
COc1ccc(C(=O)Nc2nc3ccccc3[nH]2)cc1OC	?	?	?	–
N#CC(=NCCO)C1=C(O)c2ccccc2C1=O	–[9.22 µM]	–[11.4 µM]	?	–[10.9 µM]
CCn1nnc(NC(=O)c2ccc(C(C)(C)C)cc2)n1	5µM	–	2.5µM	·
COC(=O)[C@@]1(C)CCC[C@@]2(C)c3ccc(O)c(C(C)C)c3CCC21 (some centres not stated)	20µM	·	?	–
